Bioassay records (PubChem)
Shown are actives, neighbours in structure and some others; about 3.9% of the full set was active somewhere.
Anthrax LF prot: inhibitors of Bacillus anthracis lethal factor protease | P15917 | multiplex microsphere protease cleavage assay, LF | inhibition, % at 10 µM | 360,000 compounds, 0.12% hits; in the data active = inhibition above about 30%; inconclusive = no clear call, values can overlap the other calls; note: plate controls were buffer without enzyme for full effect and enzyme alone for no effect
BoNT-F LC inh: blocks Botulinum neurotoxin F light chain protease. Multiplex microsphere protease cleavage assay, flow cytometry. inhibition, % at 10 µM. 360,000 compounds, 0.22% hits; in the data active = inhibition above about 35%, passing the limit was not always enough; inconclusive = no clear call, values can overlap the other calls; note: plate controls were buffer without enzyme for full effect and enzyme alone for no effect
Autofluor counter: counter-screen for toxin protease inhibitors: compound fluorescence; fluorescence intensity (no concentration beside the values); compound autofluorescence counterscreen, microsphere flow cytometry; hits give high values; 360,000 compounds, 3.1% hits; in the data active = fluorescence intensity above about 16000; inconclusive = no clear call, values can overlap the other calls
3CLpro inhibitor: SARS-CoV 3CLpro protease inhibition. P0C6X7. recombinant SARS-CoV 3CLpro, quenched FRET peptide cleavage. inhibition, % at 6 µM. 290,000 compounds, 0.14% hits; in the data active = inhibition above about 12%
CCHF vOTU inh-1: CCHFV vOTU protease inhibition; 370,000 compounds, 0.55% hits; Pep-AMC fluorescence; AID 651958; inhibition, % at 11.5 µM; note: 0% = vehicle wells with enzyme and 100% = no enzyme wells
BoNT A protease: BoNT A light chain protease inhibition; multiplex microsphere protease substrate cleavage, flow cytometry; inhibition, % at 10 µM; 360,000 compounds, 0.17% hits; in the data active = inhibition above about 30%; inconclusive = no clear call, values can overlap the other calls; note: plate controls were buffer without enzyme for full effect and enzyme alone for no effect
CCHF vOTU inh-2: confirmation of CCHF virus vOTU protease inhibitors. shares compounds with CCHF vOTU inh-1. Recombinant CCHFV vOTU, Pep-AMC fluorescence. inhibition, % at 11.5 µM. 1,900 compounds, 17% hits
An asterisk follows results filed as active; ? = inconclusive; nt = no result given. Cut-off read from the data, not from the text of the source, unless noted: active = inhibition above about 30%; inactive = the rest.

SMILES | Anthrax LF prot | BoNT-F LC inh | Autofluor counter | 3CLpro inhibitor | CCHF vOTU inh-1 | BoNT A protease | CCHF vOTU inh-2
COc1cc(/C=N/n2c(C3CCCCC3)n[nH]c2=S)ccc1O | -10 | -8 | 3083 | 2 | 31* | -2 | -16
N#Cc1ccsc1NC(=O)CN1CCN(Cc2ccccc2)CC1 | -8 | -8 | 5015 | 3 | 12 | -1 | nt
O=C(CCc1ccc(S(=O)(=O)N2CCOCC2)cc1)Nc1ccc(F)c(F)c1F | -2 | 0 | 5977 | nt | 35* | 2 | -15
Cc1cc[n+](-c2[nH]c(=O)sc2/C=N/N=C(\[O-])c2ccncc2)cc1 | -2 | -2 | 5304 | -3 | 31* | 1 | -18
O=C(Nc1cc(C(F)(F)F)ccc1F)C1Cc2c(-c3ccccc3Oc3ccccc3)ccnc2O1 (centres undefined) | -2 | -6 | 3303 | nt | 36* | 0 | -2
COc1ccc(-c2cc(=O)n(CCC#N)[nH]2)cc1 | -6 | -6 | 9686 | 1 | 62* | -1 | -27
Cc1ccc(C(=O)OCC(=O)N2CCOCC2)cc1 | -12 | 2 | 3492 | -4 | 5 | -2 | nt
C=CC[C@@H](CC(=O)N(CCO)Cc1ccccc1)C(=O)N[C@H](COC(=O)[C@@H](CC=C)CC(=O)OC(C)(C)C)Cc1ccccc1 | -5 | 6 | 3583 | nt | 37* | 0 | 21
Cc1ccc(S(=O)(=O)/N=C(/Nc2nc(C)cs2)c2ccccc2)cc1 | -10 | -5 | 3948 | nt | 38* | 0 | -9
COc1ccc(Cn2cc(COC(=O)NCC(C)C)nn2)cc1 | nt | nt | nt | nt | -4 | nt | nt
CCCCCCCCCCOC(=O)Cn1c(COc2ccccc2)[n+](C)c2ccccc21 | 2 | -23 | 3843 | -1 | 30* | -4 | 23
CS(=O)(=O)N(CC(=O)Nc1ccc(Br)cc1)C1CCCCC1 | -26 | ? | 4182 | 3 | 12 | ? | nt
CC(=O)N(C1=C(N)C(=O)c2ccccc2C1=O)c1ccccc1 | 3 | -1 | 3584 | 0 | 73* | 2 | 64*
O=S1(=O)c2ccc(N3CC[C@H](O)C3)cc2O[C@H]2CCN1C2 | nt | nt | nt | nt | -6 | nt | nt
COc1ccc(O)c(-c2cc(-c3ccccc3Cl)[nH]n2)c1 | 6 | -12 | 3698 | 2 | 17 | -3 | nt
CCC(NC(=O)c1ccc2c(ccn2Cc2cccc(-c3ccc(C(=O)O)cc3)c2)c1)c1ccccc1 (centres undefined) | nt | nt | nt | nt | 32* | nt | -2
O=C(NCCc1ccccc1)OCc1cn(Cc2cccc(C(F)(F)F)c2)nn1 | nt | nt | nt | nt | 9 | nt | nt
Nn1cnnc1N/N=C/c1cc(Br)cc(Br)c1O | 1 | 4 | 2367 | -3 | 104* | -1 | -13
CCN(CC)CCCN=Cc1c(O)n(CCc2ccc(F)cc2)c(=O)[nH]c1=O | -4 | -3 | 3306 | -2 | 11 | 0 | nt
NCc1ccc(OCCCN2CCC(C(O)(C3=CCCC3)c3ccccc3)CC2)cc1 (centres undefined) | nt | nt | nt | nt | 8 | nt | nt
CCCCn1c(NS(=O)(=O)c2ccc(C)cc2)c(S(=O)(=O)c2ccccc2)c2nc3ccccc3nc21 | -1 | 0 | 7756 | 3 | 90* | 3 | -60
CCN(CC)S(=O)(=O)c1ccc(N/N=C/c2ccccc2OCC(=O)O)c([N+](=O)[O-])c1 | -3 | -2 | 3276 | 4 | 34* | -1 | 8
CC1=NN(c2ccccc2)C(=O)/C1=C/c1cccc(C)c1 | 2 | 5 | 3815 | 3 | 76* | 0 | -18
O=Cc1c(C(=O)O)n(Cc2ccc(Cl)cc2)c2ccccc12 | -1 | 4 | 2390 | 4 | 13 | 1 | nt
O=C1Cc2ccccc2C(=O)N1Cc1ccccc1 | -9 | -32 | 3346 | 1 | 93* | 0 | 91*
SMILES | Anthrax LF prot | BoNT-F LC inh | Autofluor counter | 3CLpro inhibitor | CCHF vOTU inh-1 | BoNT A protease | CCHF vOTU inh-2
CCCCCC(C)NC(=O)CN1C(=O)NC(C)(c2ccc3ccccc3c2)C1=O (centres undefined) | -1 | -7 | 5694 | 4 | 32* | -2 | 4
COC(=O)[C@]12C[C@H](CC(=O)NCCCCc3ccccc3)C(=O)N(Cc3ccc4c(c3)OCO4)C1=C[C@H](COCc1ccccc1)O[C@@H]2C | nt | nt | nt | nt | 8 | nt | nt
COc1ccc(-n2[nH]c(C)cc2=O)cc1 | nt | nt | nt | -3 | 33* | nt | -27
COC(=O)c1ccc(CN(C(=O)N2CCN(C)CC2)S(=O)(=O)c2ccc(C)cc2)cc1 | 4 | 6 | 4415 | nt | 45* | 0 | -19
CC(C)(C)c1ccc(/C=N/Nc2nncn2N)cc1 | 3 | -7 | 3495 | 0 | 89* | 2 | 5
O=C(Nc1cccc(C(F)(F)F)c1)OC1CC2CC1[C@H]1CCCCN1[C@H]2Cc1ccccc1 (some centres undefined) | nt | nt | nt | nt | 11 | nt | nt
CNC(=O)c1sc(-c2ccccc2)nc1C | 0 | 0 | 2996 | -5 | -5 | 0 | nt
NS(=O)(=O)c1ccc(NC(=O)c2ccc(S(=O)(=O)N3CCc4ccccc43)cc2)cc1 | 0 | 2 | 2543 | 6 | 7 | 0 | nt
CCc1ccc(CN(C)C(=O)c2cc(COc3cc(C)c(Cl)c(C)c3)on2)nc1 | -2 | 1 | 5238 | 5 | 30* | 1 | -6
CCOC(=O)C(=N/O)/C(C)=N/NC(=O)C(=O)Nc1cc(Cl)ccc1Cl | -6 | -15 | 5280 | 1 | -4 | -1 | nt
Cc1cc(C)cc(N(CC(=O)Nc2ccc(C(F)(F)F)cc2)S(=O)(=O)c2c(C)[nH]c(=O)[nH]c2=O)c1 | 1 | 5 | 4484 | 10 | 33* | -1 | -13
Cc1cc(NC(=O)c2ccco2)ccc1NC(=O)c1ccco1 | 0 | 7 | 5831 | 0 | 3 | 0 | nt
O=C(c1ccc(S(=O)(=O)NCc2ccco2)cc1)N1CCCC1 | 0 | 6 | 3446 | 1 | -5 | 1 | nt
CCOC(=O)c1csc(NC(=O)C2CCCN(S(=O)(=O)c3ccc(Br)s3)C2)n1 (centres undefined) | nt | nt | nt | nt | 5 | nt | nt
CCN1/C(=C/c2ccc3cc(C)cc(C)c3[n+]2CC)Sc2cc(C)ccc21 | -89 | -97 | 8167 | -27 | 9 | 27 | nt
O=C1C2CCCN2C(c2cccs2)N1c1ccc(Cl)cc1 (centres undefined) | -2 | 33 | 4218 | -6 | 31* | 1 | -11
Cc1ccc2nsnc2c1S(=O)(=O)N(CCO)Cc1cc2cc3c(cc2[nH]c1=O)OCCO3 | 4 | -4 | 6744 | -3 | 44* | -1 | -5
CC12CC(c3ccccc3O1)C(C(=O)OCc1ccccc1)C(=O)N2 (centres undefined) | -2 | -15 | 7380 | 0 | 38* | -2 | -3
COc1ccccc1N(/N=C1\Sc2ccccc2C1=O)C(C)=O | -12 | -7 | 6305 | 0 | 32* | 0 | 5
COc1ccc(NC(=O)c2cc3c(C)nn(-c4ccccc4)c3s2)cc1 | nt | nt | nt | nt | 3 | nt | nt
